Each molecule was assayed against AMP-activated protein kinase, AMPK (Homo sapiens) (UniProt P54646+O43741+P54619+Q9UGJ0+Q9Y478+Q13131+Q9UGI9) (assay: AMP-dependent Kinase enzyme assay. An in vitro enzyme assay that detects ADP turnover that is directly proportional to AMPK activity. This uses naive AMPK that is activated during the assay with MK-8722). Conditions: 30 µM.
Assay type: functional
Design: scale not given: direction of the effect not stated beside the values
CN1CCOC(CNCC(=O)NCCC2=CCCCC2)C1 (centres undefined) was tested, and the Percent Effect was -9.7%. CCCOc1ccc(Cl)cc1CNc1ncnc2oc(C)nc12 was tested, and the Percent Effect was 0.0102%. With Cc1cc(C)c(NC(=O)Nc2cnn(CC(O)CN(C)C)c2)c(C)c1 (centres undefined) the Percent Effect was 0.923%. With O=C(NC1CC1)C1CNCCN1C(=O)CCOc1ccccc1 (centres undefined) the Percent Effect was 4.98%. NC(=O)NC1(C(=O)N2CCc3c(Cl)cccc3C2)CCCCC1 gave a Percent Effect of -3.74%. COc1ccc(CCn2cnc(C#N)n2)cc1 was tested, and the Percent Effect was -6.21%. c1ccc(N2CCC(OCC3CCCCO3)CC2)nc1 (centres undefined) gave a Percent Effect of 6.76%. Molecule Cc1cc(-c2cc3nc(C)c(C)c(NCC4COCCO4)n3n2)no1 (centres undefined) has a Percent Effect of 17.6%. For CN(CCCOc1ccccc1Cl)C(=O)CN1CCCCCC1=O, the Percent Effect was 9.36%. For Cc1cc(CN(CC(N)=O)CC(C)C)no1, the Percent Effect was -8.69%. Cc1cc(CN2CCC(C3CCN(Cc4cccnc4)CC3)C2)[nH]n1 (centres undefined) gave a Percent Effect of -8.19%. For CN(C)C(CNC(=O)c1ccnc(-n2cncn2)c1)c1ccccc1 (centres undefined), the Percent Effect was -0.565%. Work on COCc1ccccc1NC(=O)c1ccoc1 yielded a Percent Effect of -4.58%. In the case of c1ccc(CCN2CCN(C3CCOC4(CCOCC4)C3)CC2)cc1 (centres undefined), the Percent Effect is reported as -8.46%. Molecule CN(C)c1ccc(C(=O)N2CCC(c3cc4cnccc4[nH]3)CC2)cc1 has a Percent Effect of 20.5%. CCNc1ncc(C(=O)NCCc2csc(-c3ncccn3)n2)cn1 was tested, and the Percent Effect was -8.34%. With CC(NCc1cccc(COC2CCCC2)c1)c1cnn(C)c1 (centres undefined) the Percent Effect was 3.6%. Cc1ccsc1C(CNC(=O)c1cc(=O)c2ccccc2[nH]1)N(C)C (centres undefined) showed a Percent Effect of 13.7%. Cc1cc(NCCc2nc(C)c[nH]2)nc(-c2ccccc2O)n1 gave a Percent Effect of 17.8%.

— ChEMBL document CHEMBL3988442, “University of Dundee, Small-Polar-MMV Screening Library” (2021)
